# Most compounds without a hit are left out; they make up all but 1.2% or so of the library.
# Bcl-xL primary = inhibitors of human Bcl-xL | Q07817 | GST-Bcl-xL / FITC-Bim BH3 peptide fluorescence polarization | inhibition, % at 10.9 µM | actives 0.7% (n = 320,000) | AID 2129;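 active = inhibition above the mean of all tested compounds plus 3 SD, cutoff set per campaign, cut at about 30% in these data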;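 also: 0% = DMSO wells and 100% = unlabeled Bim-BH3 peptide competitor; inhibitors lower millipolarization by displacing the labeled peptide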
# E coli Lon inh = inhibitors of E. coli Lon protease | P0A9M0 | purified E. coli Lon protease, fluorescence polarization | inhibition, % at 7.94 µM | actives 0.42% (n = 360,000) | AID 602123; in the data active = inhibition above about 13%, passing the limit was not always enough;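 also: 0% = enzyme with probe and DMSO and 100% = no enzyme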
# Target sequence (P0A9M0 whole entry, looked up): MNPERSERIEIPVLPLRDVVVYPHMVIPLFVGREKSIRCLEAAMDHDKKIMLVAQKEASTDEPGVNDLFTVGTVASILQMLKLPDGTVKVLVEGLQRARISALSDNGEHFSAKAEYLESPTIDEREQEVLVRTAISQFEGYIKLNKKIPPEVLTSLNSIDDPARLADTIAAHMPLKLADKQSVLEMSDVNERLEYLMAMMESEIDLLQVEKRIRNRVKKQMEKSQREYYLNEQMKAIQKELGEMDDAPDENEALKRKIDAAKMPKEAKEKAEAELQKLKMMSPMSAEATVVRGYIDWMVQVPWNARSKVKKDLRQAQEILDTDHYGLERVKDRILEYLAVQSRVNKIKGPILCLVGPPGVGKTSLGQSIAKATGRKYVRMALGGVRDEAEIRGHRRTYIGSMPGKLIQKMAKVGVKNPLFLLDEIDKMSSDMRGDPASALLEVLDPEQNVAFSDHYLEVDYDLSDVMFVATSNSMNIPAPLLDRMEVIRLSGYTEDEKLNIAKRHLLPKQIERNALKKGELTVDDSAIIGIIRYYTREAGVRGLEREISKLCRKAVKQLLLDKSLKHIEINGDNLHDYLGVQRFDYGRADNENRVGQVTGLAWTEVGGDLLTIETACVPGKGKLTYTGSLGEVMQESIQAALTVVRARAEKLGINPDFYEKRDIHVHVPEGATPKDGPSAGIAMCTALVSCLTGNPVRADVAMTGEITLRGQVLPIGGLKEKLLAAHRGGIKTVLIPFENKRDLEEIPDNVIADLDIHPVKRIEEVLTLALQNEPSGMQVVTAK
# cardiac RTF act = cardiac RTF calcium sensitization; P19429+P45379; IANBD-labeled TnC RTF fluorescence at EC20 calcium; 0% EC20 calcium, 100% full calcium; activation, % at 7.2 µM; actives 0.24% (n = 340,000); AID 493008;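 active = activation above the mean over all tested compounds plus 3 SD, cut at about 30% in these data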;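 also: rise in fluorescence read as greater calcium sensitivity of cardiac thin filaments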
# GLD-1 RNA inh = GLD-1-TGE RNA interaction inhibition (C. elegans); Q17339; purified GLD-1 + fluorescein TGE RNA, fluorescence polarization; inhibition, % at 5.96 µM; actives 0.44% (n = 320,000);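 active = percent inhibition above a per-plate cutoff, the plate mean of test compounds plus 3 SD, cut at about 30% in these data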;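 also: 0% = DMSO wells with GLD-1 and probe and 100% = wells lacking GLD-1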
# RTF Ca sens inh = cardiac RTF calcium desensitization. actives 0.12% (n = 340,000). P19429+P45379. inhibition, % at 7.15 µM. IANBD-labeled cardiac RTF, Ca2+ fluorescence;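 active = inhibition above the mean inhibition of all tested compounds plus 3 SD, cut at about 17% in these data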;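 also: assay run at fixed EC70 calcium of 1.6 mM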
# RTF Ca inh conf = cardiac RTF calcium sensitivity inhibition, confirmation; shares compounds with RTF Ca sens inh; reconstituted cardiac thin filaments, calcium sensitivity fluorescence; inhibition, % at 7.15 µM; actives 8% (n = 360); AID 504635; in the data active = inhibition above about 18%
# * hit, by the source's call; . = no result given; ! = not active in a repeat.
SMILES,Bcl-xL primary,E coli Lon inh,cardiac RTF act,GLD-1 RNA inh,RTF Ca sens inh,RTF Ca inh conf
CCC1CCCCN1CCCNC(=O)C1CCC(CNS(=O)(=O)c2c(C)cc(C)cc2C)CC1 (stereo not given),0,9,-1,8,-2,.
CC1CCCCC1NC(=O)COC(=O)CN1C(=O)c2ccccc2C1=O (stereo not given),-4,-2,0,4,-3,.
O=C(/C=C/c1cccc(OCc2ccccc2)c1)c1cccnc1,6,-2,1,6,-8,.
Cc1cc(C)n2[nH]c(=O)c(N=Nc3cccc(C(F)(F)F)c3)c2n1,-2,2,-2,-6,-4,.
CN(C)S(=O)(=O)c1ccc(NC(=O)N2CCN(c3cccc(C(F)(F)F)c3)CC2)cc1,6,-2,-4,3,4,.
COc1ccc(C(=NNc2ccccc2C(=O)O)c2ccc(OC)cc2)cc1,12,1,0,-3,17*,-4
Cc1nnc(-n2ncc(C#N)c2N)c2nn(-c3cccc(Cl)c3)c(C)c12,1,-10,-4,-16,-2,.
O=c1c2cc(Cl)ccc2[nH]c(=S)n1Cc1ccccn1,6,14,-4,10,0,.
Cc1nn(-c2ccccc2)c(C)c1C(=O)OC(C)C(=O)Nc1ccc(C(N)=O)cc1 (stereo not given),.,-3,7,1,2,.
OC(CN1c2ccccc2Sc2ccccc21)Cn1nnc2ccccc21 (stereo not given),6,9,-1,-1,21*,-8
COc1ccc(N2C(=O)CSC2c2ccccc2[N+](=O)[O-])cc1 (stereo not given),8,3,0,-5,19*,1
NCCNC(=O)Cc1ccc(NC(=O)Cc2ccc(Nc3ncnc4c3ncn4[C@@H]3O[C@H](CO)[C@@H](O)[C@H]3O)cc2)cc1,1,-2,-4,1,23*,-3
COc1cccc(NC(=S)NN2C(C)CCCC2C)c1 (stereo not given),4,-7,-2,4,-22,.
Cc1ccc(C2CC(c3ccc(NS(C)(=O)=O)cc3)=NN2C(=O)c2ccco2)cc1 (stereo not given),3,-1,4,1,20*,-3
Cn1nc(N)c2c(-c3ccccc3)c(C#N)c(N)nc21,8,22,0,5,17*,-4
Cc1ccc(N2CC(C(=O)N3CCN(c4ccccc4)CC3)CC2=O)cc1 (stereo not given),5,5,4,2,17*,-4
Cc1ccc(/C=N/NC(=O)CNC(=O)COc2ccc(Cl)cc2)o1,-1,-3,-2,6,18*,-5
O=[N+]([O-])c1ccc(OCc2cccc(COc3ccc([N+](=O)[O-])cc3)n2)cc1,6,-9,1,-1,17*,-4
CCN(CC)C(=O)C(=O)c1cccn1-c1cccc(-n2cccc2C(=O)C(=O)N(CC)CC)c1C#N,5,1,3,6,-20,.
CCCc1cc(C(=O)N/N=C/c2ccc(C)o2)c2ccccc2n1,2,-3,1,3,7,.
COCCOC(=O)/C(=C/c1ccc(OC(=O)c2ccccc2)cc1)C(C)=O,-2,4,16,-4,25*,3
Nc1nc(Cl)cc(NCCc2ccccc2)n1,3,.,.,3,.,.
C[C@H](O)CC(=O)O,5,-17,-8,6,19*!,-3
CCOC(=O)N1CCN(C(=O)CCCCn2c(=S)[nH]c3ccsc3c2=O)CC1,-6,-4,11,6,-17,.
CCOC(=O)C1(C)CCN1C(=O)c1ccccc1C (stereo not given),.,-8,.,.,.,.
CCn1nc([N+](=O)[O-])c(C(C#N)c2nc3cc(C(F)(F)F)ccc3s2)c(Cl)c1=O (stereo not given),7,1,-11,15,19*,2
O=C(CN1C(=O)CC(c2ccco2)Sc2ccccc21)Nc1ccccc1F (stereo not given),4,-7,2,-2,-1,.
CC(O)c1nc2ccccc2n1CCCCOc1ccccc1 (stereo not given),7,0,-2,5,21*,-5
O=C(O)Cc1c[nH]c2ccc(O)cc12,6,2,4,5,18*,1
CCOC(=O)N1CCN(S(=O)(=O)c2ccc(F)cc2)CC1,3,-3,-5,28,-13,.

# Screens (PubChem BioAssay)
